PubChem BioAssay AID1159580 (chemical genetic matrix, 2015)
“And” between values parts separate entries of the source, which are not always exact repeats. Identical values can stand only once. Screen size: about 5,500 compounds; about 2,000 (36%) were called active. Not shown: some 18% with an inconclusive outcome. Rule as the data show it: active = normalized growth mostly below about 0.91 (no sharp cut-off); inconclusive = no clear call, values can overlap the other calls; inactive = mostly above about 0.92. Some of the results follow.

Assay: chemical genetic growth profiling, strain panel (AID 1159580);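 also: tested at 20 µM; growth read once vehicle control cultures reached saturation at 30 °C; 1 = growth at the plate median or of vehicle wells; lower values mean less growth of the strain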
Settings: S. cerevisiae deletion strains, growth OD

Measured: normalized growth

COC[C@]12CN(C=O)C3[C@@H]4[C@H](OC)C1[C@]3(C1CC3(O)C(OC)C(O)C4(OC(C)=O)C1C3OC(=O)c1ccccc1)[C@@H](OC)C[C@H]2O (stereo not given in full)
inactive: locus YAL021C, strain ccr4, stronger effect = lower value 1.02 | locus YAL026C, strain drs2, stronger effect = lower value 1.01 | locus YAL030W, strain snc1, stronger effect = lower value 1.01 | locus YBL061C, strain skt5, stronger effect = lower value 1.01 | locus YBR009C, strain hhf1, stronger effect = lower value 1.01 | locus YBR021W, strain FUR4, stronger effect = lower value 0.995 | locus YBR023C, strain chs3, stronger effect = lower value 1.01 | locus YBR171W, strain sec66, stronger effect = lower value 1.03 | locus YBR229C, strain ROT2, stronger effect = lower value 1.01 | locus YBR231C, strain swc5, stronger effect = lower value 1.01 | locus YBR279W, strain paf1, stronger effect = lower value 1.01 | locus YCL011C, strain gbp2, stronger effect = lower value 1.01 | locus YCL016C, strain dcc1, stronger effect = lower value 1.01 | locus YCL029C, strain bik1, stronger effect = lower value 0.997 | locus YCL061C, strain MRC1, stronger effect = lower value 1.02 | locus YCL069W, strain vba3, stronger effect = lower value 1.01 | locus YCR088W, strain abp1, stronger effect = lower value 1.01 | locus YDL005C, strain med2, stronger effect = lower value 1.02 | locus YDL035C, strain GPR1, stronger effect = lower value 1.01 | locus YDL040C, strain nat1, stronger effect = lower value 1.01 | locus YDL074C, strain BRE1, stronger effect = lower value 1.03 | locus YDL101C, strain DUN1, stronger effect = lower value 1.02 | locus YDL185W, strain tfp1, stronger effect = lower value 1.01 | locus YDL192W, strain arf1, stronger effect = lower value 1 | locus YDR001C, strain nth1, stronger effect = lower value 1.01 | locus YDR069C, strain doa4, stronger effect = lower value 1.02 | locus YDR101C, strain arx1, stronger effect = lower value 0.99 | locus YDR137W, strain rgp1, stronger effect = lower value 1.01 | locus YDR159W, strain sac3, stronger effect = lower value 1.01 | locus YDR162C, strain NBP2, stronger effect = lower value 1.02 | locus YDR195W, strain ref2 1.01 | locus YDR297W, strain sur2, stronger effect = lower value 1 | locus YDR318W, strain mcm21, stronger effect = lower value 1.01 | locus YDR334W, strain swr1, stronger effect = lower value 1.01 | locus YDR335W, strain msn5, stronger effect = lower value 0.998 | locus YDR388W, stronger effect = lower value 0.998 | locus YDR392W, strain spt3, stronger effect = lower value 1.01 | locus YDR502C, strain sam2, stronger effect = lower value 1.02 | locus YEL003W, strain gim4, stronger effect = lower value 1.01 | locus YEL037C, strain rad23, stronger effect = lower value 1 | locus YEL061C, strain CIN8 (second series), stronger effect = lower value 1 | locus YEL061C, strain CIN8, stronger effect = lower value 1.01 | locus YER015W, strain faa2, stronger effect = lower value 1.01 | locus YER016W, strain bim1, stronger effect = lower value 1.03 | locus YER110C, stronger effect = lower value 1.01 | locus YER111C, strain swi4, stronger effect = lower value 1.01 | locus YER155C, strain BEM2 (second series), stronger effect = lower value 1.03 | locus YER155C, strain BEM2, stronger effect = lower value 0.995 | locus YER167W, strain BCK2, stronger effect = lower value 1.01 | locus YFR010W, strain ubp6, stronger effect = lower value 1.02 | locus YGL078C, strain dbp3, stronger effect = lower value 1.02 | locus YGL086W, strain mad1, stronger effect = lower value 1.01 | locus YGL167C, strain pmr1, stronger effect = lower value 1.02 | locus YGL173C, strain kem1, stronger effect = lower value 1.01 | locus YGL227W, strain vid30, stronger effect = lower value 1.01 | locus YGL240W, strain doc1, stronger effect = lower value 1.01 | locus YGL248W, strain PDE1, stronger effect = lower value 1.02 | locus YGL253W, strain hxk2, stronger effect = lower value 1.02 | locus YGR135W, strain pre9, stronger effect = lower value 1.02 | locus YGR252W, strain gcn5, stronger effect = lower value 1.02 | locus YHR013C, strain ard1, stronger effect = lower value 1.01 | locus YHR027C, strain rpn1, stronger effect = lower value 1.01 | locus YHR030C, strain SLT2, stronger effect = lower value 1 and 1.05 | locus YHR079C, strain IRE1 (second series), stronger effect = lower value 1.01 | locus YHR079C, strain IRE1, stronger effect = lower value 1.04 | locus YHR094C, strain hxt1, stronger effect = lower value 1.01 | locus YHR129C, strain ARP1, stronger effect = lower value 1 | locus YHR142W, strain chs7, stronger effect = lower value 0.999 | locus YHR200W, strain rpn10, stronger effect = lower value 1.01 | locus YIL066C, strain RNR3, stronger effect = lower value 1.01 | locus YIL073C, strain SPO22, stronger effect = lower value 1.04 | locus YIL125W, strain kgd1, stronger effect = lower value 0.999 | locus YIR030C, strain dcg1, stronger effect = lower value 1 | locus YJL092W, strain hpr5, stronger effect = lower value 1.01 | locus YJL095W, strain BCK1 (second series), stronger effect = lower value 1.02 | locus YJL095W, strain BCK1, stronger effect = lower value 1.04 and 1.02 | locus YJL115W, strain asf1, stronger effect = lower value 0.997 | locus YJL129C, strain trk1, stronger effect = lower value 1.02 | locus YJL134W, strain LCB3, stronger effect = lower value 1.01 | locus YJL154C, strain vps35, stronger effect = lower value 1.01 | locus YJL164C, strain tpk1, stronger effect = lower value 1.01 | locus YJL166W, strain qcr8, stronger effect = lower value 1.01 | locus YJL168C, strain set2, stronger effect = lower value 0.997 | locus YJL187C, strain SWE1 (second series), stronger effect = lower value 1.03 | locus YJL187C, strain SWE1, stronger effect = lower value 1.01
